In PubChem BioAssay (Tox21):
Results filed as inconclusive are left out. Activity calls are given as the source filed them. Unless noted, calls come from the whole dose curve.

What was measured:
[1] = Nuclear factor erythroid 2-related factor 2/antioxidant responsive element (Nrf2/ARE) small molecule agonists: luciferase reporter gene qHTS assay in human keratinocytes (AID 1919969); note: nearly all actives have a fitted effect of over 35% in size; note: potency is the fitted concentration of half-maximal effect
[2] = target: Gonadotropin-releasing hormone receptor (Homo sapiens) (UniProt P30968); test: Human gonadotropin-releasing hormone receptor (GnRHR) small molecule agonists, calcium flux assay in GnRHR-HEK293 cells (AID 1920063); note: nearly all actives have a fitted effect of over 35% in size
Method in brief: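 Fluorescence kinetics (480 nm excitation, 540 nm emission; 3 min, 1 s steps) report calcium mobilisation in human GnRHR-HEK293 cells in agonist mode. Dye incubation: 1 h, 37 C.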

[3] = target: KiSS-1 receptor (Homo sapiens) (UniProt Q969F8); test: Human kisspeptin (KISS1R) small molecule agonists, calcium flux assay in KISS1R-HEK293 cells (AID 1920064; active = well fitted activation curve with a large enough effect in the repeat runs)
Method in brief: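 Measures KISS1R agonism through calcium-sensitive dye fluorescence in stably transfected HEK293 cells, read for 3 min after pin-tool compound delivery; 15-point titrations in triplicate.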

[4] = G protein-coupled receptor (GPCR) small molecule agonists, calcium flux assay: HEK293 wild type cell line counter screen (AID 1920065)
Method in brief: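 Readout: fluorescence at 480 nm excitation/540 nm emission, sampled at 1 s intervals for 3 min. Cells had been cultured 18 h, then dye-loaded 1 h at 37 C before compound or ATP addition.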

[5] = p53 small molecule agonists, cell-based qHTS assay with rat liver microsomes (AID 1963578)
Method in brief: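 Metabolic activation is supplied by rat liver microsomes with NADPH (each 0.5 mg/mL final). p53RE-bla cells incubate with compound 16 h at 37 C; reporter activity is measured by LiveBLAzer fluorescence.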

[6] = p53 small molecule agonists, cell-based qHTS assay with rat liver microsomes: qHTS cell viability counter screen (AID 1963580); note: nearly all actives have a fitted effect of over 45% in size
Method in brief: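 In HCT-116 cells carrying a p53 response element-bla reporter, compounds were metabolically activated in situ by rat liver microsomes with NADPH over 16 h. Cell ATP content then served as the cytotoxicity measure.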

[7] = p53 small molecule agonists, cell-based qHTS assay: qHTS cell viability counter screen (AID 1963581); note: nearly all actives have a fitted effect of over 45% in size
Method in brief: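 In the same plates used for the p53 bla reporter, HCT-116 cells given compounds for 16 h at 37 C received CellTiter-Glo; luminescence was recorded 30 min later at room temperature.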

[8] = target: 5-hydroxytryptamine receptor 2A (Homo sapiens) (UniProt P28223); test: 5-hydroxytryptamine receptor 2A (HTR2A) small molecule antagonists, cell-based qHTS assay (AID 1963586); note: nearly all actives have a fitted effect of over 45% in size; note: potency is the fitted concentration of half-maximal effect
Method in brief: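 Antagonist-mode intracellular calcium assay: DOI (4 nM) added after 5 min compound pre-incubation at room temperature to dye-loaded HTR2A-CHO cells. Fluorescence followed for 3 min, sampled every second.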

[9] = target: 5-hydroxytryptamine receptor 2A (Homo sapiens) (UniProt P28223); test: 5-hydroxytryptamine receptor 2A (HTR2A) small molecule agonists, cell-based qHTS assay (AID 1963587); note: nearly all actives have a fitted effect of over 30% in size
Method in brief: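 HTR2A-CHO cells, plated 18 h at 37 C/5% CO2, dye-loaded 1 h at 37 C; compounds in DMSO added by pin tool (agonist mode). Intracellular calcium flux read as kinetic fluorescence on FDSS over 2 min at 1 s intervals.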

[10] = target: Muscarinic acetylcholine receptor M1 (Homo sapiens) (UniProt P11229); test: Cholinergic receptor muscarinic 1 (CHRM1) small molecule antagonists, cell-based qHTS assay (AID 1963588); note: nearly all actives have a fitted effect of over 40% in size
Method in brief: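 CHRM1-CHO calcium-flux assay, antagonist mode. Cells were seeded 18 h, dye-loaded 1 h at 37 C and given compound for 5 min at RT, then acetylcholine was added at 50nM. FDSS fluorescence was read 3 min; 15 concentrations, three runs.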

[11] = target: Muscarinic acetylcholine receptor M1 (Homo sapiens) (UniProt P11229); test: Cholinergic receptor muscarinic 1 (CHRM1) small molecule agonists, cell-based qHTS assay (AID 1963589); note: nearly all actives have a fitted effect of over 35% in size
Method in brief: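 Each compound was tested at 15 concentrations across three independent runs on dye-loaded CHO cells stably expressing human CHRM1, reading intracellular calcium fluorescence kinetically at 1 sec intervals.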

[12] = cAMP Responsive Elements (CRE) small molecule agonists, cell-based qHTS assay (AID 1963590)
Method in brief: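 Cell line: CRE-bla HEK 293T; medium DMEM/10% dialyzed FBS/0.1 mM NEAA/1 mM pyruvate/25 mM HEPES; 3 h compound exposure; beta-lactamase FRET readout after 2 h substrate loading at RT.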

[13] = cAMP Responsive Elements (CRE) small molecule antagonists, cell-based qHTS assay (AID 1963591; active = well fitted inhibition curve with a large enough effect in the signal ratio in the repeat runs, not every such curve was filed as active; the % refers to the signal ratio)
Method in brief: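 Inhibition of NKH477-driven (0.25 uM final) CRE-beta-lactamase signal in HEK293T cells, 3 h compound exposure at 37 °C, detected by FRET substrate fluorescence.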

[14] = target: Beta-2 adrenergic receptor (Homo sapiens) (UniProt P07550); test: Adrenergic beta2 receptor (ADRB2) small molecule antagonists, cell-based qHTS assay (AID 1963592); note: nearly all actives have a fitted effect of over 50% in size; note: potency is the fitted concentration of half-maximal effect
Method in brief: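 Cells (CHO, stable ADRB2 overexpression) incubated 18-20hr at 37C; compounds added from DMSO; agonist mix (1nM isoproterenol, 100uM IBMX, 25uM Ro-20-1724) added; 0.5hr RT; d2-cAMP and anti-cAMP-cryptate added; 1hr RT; 665/615 nm read.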

[15] = target: Beta-2 adrenergic receptor (Homo sapiens) (UniProt P07550); test: Adrenergic beta2 receptor (ADRB2) small molecule agonists, cell-based qHTS assay (AID 1963593);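 note: CHO cells stably overexpressing human ADRB2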
Method in brief: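 CHO cells stably over-expressing ADRB2 were plated overnight at 37C, then dosed with compounds plus a stimulation mix containing 100uM IBMX and 25uM Ro-20-1724 for 0.5hr at room temperature. cAMP was measured by HTRF competition, 1hr.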

[16] = target: D(2) dopamine receptor (Homo sapiens) (UniProt P14416); test: Dopamine D2 receptor (DRD2) small molecule antagonists, cell-based qHTS assay (AID 1963595; active = well fitted inhibition curve with a large enough effect in the signal ratio in the repeat runs, with a control signal flat; the % refers to the signal ratio; note: potency is the fitted concentration of half-maximal effect)
Method in brief: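 Antagonist mode in DRD2-HEK293 cells: after compound addition with 0.1 mM Ro20-1724, cells received quinpirole (12 nM) and NKH477 (200 nM) for 30 min at room temperature; HTRF cAMP read after 1 h detection.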

[17] = p53 small molecule agonists, cell-based qHTS assay with human liver microsomes (AID 1963577);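 note: p53 response element beta-lactamase reporter cells with liver microsomes plus NADPH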
Method in brief: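 Steps: plate p53RE-bla cells, incubate 5 h at 37 C; add compound in DMSO; add microsomes (0.5 mg/mL final) and NADPH (0.5 mg/mL final); incubate 16 h at 37 C; add LiveBLAzer, 2 h RT; read fluorescence.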

[18] = p53 small molecule agonists, cell-based qHTS assay with human liver microsomes: qHTS cell viability counter screen (AID 1963579); note: nearly all actives have a fitted effect of over 45% in size; note: potency is the fitted concentration of half-maximal effect
Method in brief: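 After the 460/530 nm beta-lactamase read, CellTiter-Glo was added to the same wells and luminescence measured after 30 min at room temperature, giving viability of p53RE-bla cells treated 16 h with compounds plus microsomes and NADPH.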

[19] = p53 small molecule agonists, cell-based qHTS assay (AID 1963582; active = well fitted activation curve with a large enough effect in the signal ratio in the repeat runs, not every such curve was filed as active; the % refers to the signal ratio)
Method in brief: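 Compounds are pin-transferred in DMSO onto p53RE-bla cells and incubated 16 h at 37 C. The B/G FRET beta-lactamase substrate is then applied for 2 h at RT and fluorescence recorded.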

[20] = target: D(2) dopamine receptor (Homo sapiens) (UniProt P14416); test: Dopamine D2 receptor (DRD2) small molecule agonists, cell-based qHTS assay (AID 1963594); note: nearly all actives have a fitted effect of over 35% in size; note: potency is the fitted concentration of half-maximal effect
Method in brief: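 HEK293 cells stably expressing DRD2 were cultured 24 h at 37 C, then given Ro20-1724 (0.1 mM final) and compounds for 10 min at room temperature. NKH477 (200nM) was then added for 30 min. cAMP was read by HTRF.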

Measured: Potency

Sequence of Beta-2 adrenergic receptor (Homo sapiens) (P07550 whole entry, looked up): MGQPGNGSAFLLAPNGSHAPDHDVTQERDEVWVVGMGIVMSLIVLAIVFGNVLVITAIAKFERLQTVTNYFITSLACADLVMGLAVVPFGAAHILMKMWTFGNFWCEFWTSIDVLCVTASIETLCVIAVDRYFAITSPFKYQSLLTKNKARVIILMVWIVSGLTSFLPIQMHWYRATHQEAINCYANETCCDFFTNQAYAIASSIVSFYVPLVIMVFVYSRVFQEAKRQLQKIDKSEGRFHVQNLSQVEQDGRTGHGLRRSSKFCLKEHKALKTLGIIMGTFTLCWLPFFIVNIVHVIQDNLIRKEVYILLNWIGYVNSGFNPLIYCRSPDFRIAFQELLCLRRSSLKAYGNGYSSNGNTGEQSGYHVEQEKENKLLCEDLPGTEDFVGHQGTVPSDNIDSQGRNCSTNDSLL
Sequence of 5-hydroxytryptamine receptor 2A (Homo sapiens) (P28223 whole entry, looked up): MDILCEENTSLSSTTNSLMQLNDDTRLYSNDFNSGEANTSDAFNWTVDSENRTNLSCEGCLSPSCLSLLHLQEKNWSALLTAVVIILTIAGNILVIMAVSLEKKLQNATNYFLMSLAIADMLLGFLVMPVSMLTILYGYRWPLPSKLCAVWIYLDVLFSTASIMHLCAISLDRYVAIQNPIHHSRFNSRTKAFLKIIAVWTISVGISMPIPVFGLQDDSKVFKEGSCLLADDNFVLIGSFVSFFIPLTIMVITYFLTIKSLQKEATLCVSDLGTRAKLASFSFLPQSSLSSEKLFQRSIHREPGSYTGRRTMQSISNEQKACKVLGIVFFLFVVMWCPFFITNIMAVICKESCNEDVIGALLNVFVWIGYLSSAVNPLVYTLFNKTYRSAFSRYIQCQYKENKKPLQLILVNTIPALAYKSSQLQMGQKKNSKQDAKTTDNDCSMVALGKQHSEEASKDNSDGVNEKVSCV
Sequence of Muscarinic acetylcholine receptor M1 (Homo sapiens) (P11229 whole entry, looked up): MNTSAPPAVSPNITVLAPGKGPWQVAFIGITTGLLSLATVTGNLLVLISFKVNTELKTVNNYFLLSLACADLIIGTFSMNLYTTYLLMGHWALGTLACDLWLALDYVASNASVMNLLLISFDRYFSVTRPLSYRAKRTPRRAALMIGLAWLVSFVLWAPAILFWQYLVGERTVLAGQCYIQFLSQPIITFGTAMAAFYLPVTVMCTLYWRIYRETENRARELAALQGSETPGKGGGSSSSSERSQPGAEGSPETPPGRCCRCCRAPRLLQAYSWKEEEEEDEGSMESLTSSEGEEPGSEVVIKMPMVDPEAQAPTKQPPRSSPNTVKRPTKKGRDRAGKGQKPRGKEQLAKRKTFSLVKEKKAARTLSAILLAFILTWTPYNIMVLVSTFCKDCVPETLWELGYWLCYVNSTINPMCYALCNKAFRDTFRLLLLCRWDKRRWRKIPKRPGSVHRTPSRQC
Sequence of KiSS-1 receptor (Homo sapiens) (Q969F8 whole entry, looked up): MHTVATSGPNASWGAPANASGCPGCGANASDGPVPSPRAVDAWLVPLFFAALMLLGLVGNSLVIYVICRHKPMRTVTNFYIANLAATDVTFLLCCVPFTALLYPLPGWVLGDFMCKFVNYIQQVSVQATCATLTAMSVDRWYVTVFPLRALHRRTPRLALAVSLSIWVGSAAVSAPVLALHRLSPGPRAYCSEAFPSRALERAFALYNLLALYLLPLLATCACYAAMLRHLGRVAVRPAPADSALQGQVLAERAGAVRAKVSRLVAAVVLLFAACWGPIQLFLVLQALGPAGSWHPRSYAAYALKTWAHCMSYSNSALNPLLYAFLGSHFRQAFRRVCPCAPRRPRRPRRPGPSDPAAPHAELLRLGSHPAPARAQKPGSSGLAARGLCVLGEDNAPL
Sequence of Gonadotropin-releasing hormone receptor (Homo sapiens) (P30968 whole entry, looked up): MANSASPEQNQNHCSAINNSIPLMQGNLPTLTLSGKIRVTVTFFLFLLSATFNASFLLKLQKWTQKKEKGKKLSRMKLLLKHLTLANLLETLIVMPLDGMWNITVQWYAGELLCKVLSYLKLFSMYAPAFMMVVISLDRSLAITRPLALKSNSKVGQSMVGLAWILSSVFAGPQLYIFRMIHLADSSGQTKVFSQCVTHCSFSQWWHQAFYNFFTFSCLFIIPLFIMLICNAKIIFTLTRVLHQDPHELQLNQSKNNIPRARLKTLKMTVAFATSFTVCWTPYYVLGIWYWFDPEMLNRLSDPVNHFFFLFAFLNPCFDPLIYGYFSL
Sequence of D(2) dopamine receptor (Homo sapiens) (P14416 whole entry, looked up): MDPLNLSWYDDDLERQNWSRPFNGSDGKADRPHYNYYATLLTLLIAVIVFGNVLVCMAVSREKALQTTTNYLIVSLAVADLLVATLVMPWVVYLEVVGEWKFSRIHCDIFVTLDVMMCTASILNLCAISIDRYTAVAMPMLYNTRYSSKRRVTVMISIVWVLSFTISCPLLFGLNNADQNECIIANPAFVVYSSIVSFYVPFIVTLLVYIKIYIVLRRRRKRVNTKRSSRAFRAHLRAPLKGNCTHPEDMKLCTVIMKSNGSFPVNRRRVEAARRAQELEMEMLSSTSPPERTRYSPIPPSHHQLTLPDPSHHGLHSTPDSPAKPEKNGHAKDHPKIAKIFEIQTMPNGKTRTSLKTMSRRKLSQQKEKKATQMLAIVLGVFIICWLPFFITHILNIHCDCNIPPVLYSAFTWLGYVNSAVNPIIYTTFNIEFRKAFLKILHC

CCOCC(O)COc1ccc(NC(=O)CC[S+](C)C)cc1 (configuration not stated)
not listed: [17] | [18] | [19] | [20]
inactive: all other assays above

CN1CCN(c2cc3c(cc2F)c(=O)c(C(=O)O)cn3-c2ccc(F)cc2)CC1
not listed: [5] | [12] | [13] | [15]
inactive: all other assays above

CC1(C)S[C@@H]2[C@H](NC(=O)C(C(=O)O)c3ccccc3)C(=O)N2[C@H]1C(=O)O (some centres not stated)
active: [18] 177 nM
not listed: [4] | [14] | [15]
inactive: all other assays above

CCCCCOC(=O)CCC
not listed: [1] | [13] | [15]
inactive: all other assays above

O=C1c2ccccc2C(=O)C1c1ccc2ccccc2n1
active: [1] 1.21 µM
not listed: [5] | [6] | [9] | [15]
inactive: all other assays above

CCCCCC(C)N (configuration not stated)
not listed: [1] | [15]
inactive: all other assays above

COC(=O)c1ccc(OC)cc1
not listed: [1] | [15] | [20]
inactive: all other assays above

Nc1ccccc1S(=O)(=O)c1ccccc1
not listed: [15] | [17]
inactive: all other assays above

O=S1OCCO1
not listed: [2] | [15]
inactive: all other assays above

CCC(C)C(=O)OC (configuration not stated)
not listed: [4] | [15]
inactive: all other assays above

Nc1nc2c(ncn2COC(CO)CO)c(=O)[nH]1
active: [20] 1.14 µM
not listed: [2] | [8] | [9] | [10] | [11]
inactive: all other assays above

O=C1NCN(c2ccccc2)C12CCN(CCCC(c1ccc(F)cc1)c1ccc(F)cc1)CC2
active: [8] 51.6 nM | [14] 23.7 µM | [16] 33.5 nM
not listed: [4] | [7] | [10] | [12] | [13] | [15] | [19]
inactive: all other assays above

CCNC(=O)NCCCOc1cccc(CN2CCCCC2)c1
not listed: [5] | [7]
inactive: all other assays above
